Holding throughout (experiment): DAPPL (digital affinity profiling via proximity ligation, sequencing); 10 mM Tris-HCl pH 7.5, 50 mM NaCl, 1 mM DTT, 4% glycerol, room temperature, 30 min; GST-TFs on glutathione beads, 16-mer random dsDNA library, 0.1% formaldehyde crosslink after washing; high values mean tight binding
The target of one test is T1, FLI1 (Homo sapiens, UniProt Q01543 1-452).
T1 sequence: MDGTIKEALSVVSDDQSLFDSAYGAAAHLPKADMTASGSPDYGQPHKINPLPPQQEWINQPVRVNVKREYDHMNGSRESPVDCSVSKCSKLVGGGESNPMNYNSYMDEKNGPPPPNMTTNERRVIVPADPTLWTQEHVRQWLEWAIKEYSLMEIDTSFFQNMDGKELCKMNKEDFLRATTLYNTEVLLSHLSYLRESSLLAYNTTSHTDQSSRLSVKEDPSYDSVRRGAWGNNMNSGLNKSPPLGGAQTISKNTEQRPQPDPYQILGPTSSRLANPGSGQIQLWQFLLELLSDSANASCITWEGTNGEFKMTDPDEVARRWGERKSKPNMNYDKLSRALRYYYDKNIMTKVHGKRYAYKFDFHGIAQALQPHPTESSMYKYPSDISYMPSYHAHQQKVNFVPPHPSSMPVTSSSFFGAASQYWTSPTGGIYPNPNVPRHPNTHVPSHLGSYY
The note with it: protein: recombinant; tags: N-terminal GST; dsDNA, one strand shown. The essentials:
(§1)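 The binding signal reported is, for every hexamer, its read frequency for a factor over its read frequency for the tag-only sample. Reads came from pools of yeast-expressed, GST-fused human transcription factors on glutathione beads, barcoded with DNA and mixed with that sample, which were incubated with 200 nmole of a random double-stranded 16-mer DNA library in Tris/NaCl/DTT/glycerol buffer at room temperature for 30 min. After washing, the pools were crosslinked with 0.1% formaldehyde, proximity-ligated with BsaI/T4 ligase for 1 h at 37 °C, PCR-amplified and sequenced on an Illumina NextSeq500.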

The target in a further test is T2, ELK1 (Homo sapiens, UniProt P19419 1-428).
T2 sequence: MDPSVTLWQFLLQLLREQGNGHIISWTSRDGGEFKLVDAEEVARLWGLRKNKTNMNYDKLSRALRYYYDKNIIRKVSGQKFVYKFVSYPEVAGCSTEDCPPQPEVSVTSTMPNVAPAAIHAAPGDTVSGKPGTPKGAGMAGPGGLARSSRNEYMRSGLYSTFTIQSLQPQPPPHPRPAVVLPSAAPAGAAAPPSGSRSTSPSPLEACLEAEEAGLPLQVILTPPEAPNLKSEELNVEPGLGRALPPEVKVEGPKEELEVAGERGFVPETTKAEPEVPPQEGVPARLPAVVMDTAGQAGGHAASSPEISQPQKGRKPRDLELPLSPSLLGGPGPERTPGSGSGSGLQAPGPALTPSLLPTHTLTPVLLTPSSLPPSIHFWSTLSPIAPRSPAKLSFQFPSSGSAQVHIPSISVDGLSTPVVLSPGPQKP
Particulars: protein: recombinant; tags: N-terminal GST; dsDNA, one strand shown. The essentials:
as §1

The next test addresses T3, GABPA (Homo sapiens, UniProt Q06546 1-454).
T3 sequence: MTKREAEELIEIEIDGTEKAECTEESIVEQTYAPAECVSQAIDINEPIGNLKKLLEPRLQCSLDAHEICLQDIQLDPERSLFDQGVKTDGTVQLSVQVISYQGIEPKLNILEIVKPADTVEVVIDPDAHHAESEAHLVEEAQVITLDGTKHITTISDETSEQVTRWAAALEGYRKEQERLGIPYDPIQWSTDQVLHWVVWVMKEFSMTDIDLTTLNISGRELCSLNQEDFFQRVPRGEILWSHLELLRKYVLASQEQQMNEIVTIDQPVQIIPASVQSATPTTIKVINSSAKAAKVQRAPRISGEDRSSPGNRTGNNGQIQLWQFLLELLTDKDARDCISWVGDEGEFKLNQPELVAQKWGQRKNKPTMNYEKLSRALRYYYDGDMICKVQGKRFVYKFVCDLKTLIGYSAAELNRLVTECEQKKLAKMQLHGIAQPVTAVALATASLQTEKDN
Particulars: protein: recombinant; tags: N-terminal GST; dsDNA, one strand shown. Put shortly: as §1

A further test has as its target T4, ERG (Homo sapiens, UniProt P11308 1-479).
T4 sequence: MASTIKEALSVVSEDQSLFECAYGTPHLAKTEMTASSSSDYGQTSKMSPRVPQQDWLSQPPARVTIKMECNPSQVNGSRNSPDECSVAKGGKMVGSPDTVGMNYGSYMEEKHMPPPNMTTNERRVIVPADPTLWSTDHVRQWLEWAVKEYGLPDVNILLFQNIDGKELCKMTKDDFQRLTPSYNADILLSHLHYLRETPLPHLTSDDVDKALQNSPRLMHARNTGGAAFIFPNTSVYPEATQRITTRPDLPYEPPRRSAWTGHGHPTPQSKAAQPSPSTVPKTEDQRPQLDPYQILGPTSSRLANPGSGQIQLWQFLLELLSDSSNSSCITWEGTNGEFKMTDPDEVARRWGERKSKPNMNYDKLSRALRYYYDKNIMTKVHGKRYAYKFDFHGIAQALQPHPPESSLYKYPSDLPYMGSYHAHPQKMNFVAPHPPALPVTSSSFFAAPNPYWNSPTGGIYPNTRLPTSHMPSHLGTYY
Particulars: protein: recombinant; tags: N-terminal GST; dsDNA, one strand shown. The essentials: as §1

In the next test the target is ELF1 (Homo sapiens, UniProt P32519 1-619). Particulars: protein: recombinant; tags: N-terminal GST; dsDNA, one strand shown. The essentials:
as §1

The next test deals with T5, EHF (Homo sapiens, UniProt Q9NZC4 1-300).
T5 sequence: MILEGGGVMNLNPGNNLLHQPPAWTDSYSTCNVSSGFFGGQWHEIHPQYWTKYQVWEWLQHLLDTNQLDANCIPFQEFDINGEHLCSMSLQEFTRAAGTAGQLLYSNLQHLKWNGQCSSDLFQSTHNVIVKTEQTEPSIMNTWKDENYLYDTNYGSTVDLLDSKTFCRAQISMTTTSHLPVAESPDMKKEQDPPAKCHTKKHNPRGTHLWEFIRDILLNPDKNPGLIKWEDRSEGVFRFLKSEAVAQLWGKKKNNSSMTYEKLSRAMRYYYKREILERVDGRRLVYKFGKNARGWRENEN
Particulars: protein: recombinant; tags: N-terminal GST; dsDNA, one strand shown. The essentials: as §1

A further test has as its target SPI1 (Homo sapiens, UniProt P17947 1-270). The note with it: protein: recombinant; tags: N-terminal GST; dsDNA, one strand shown. The essentials:
as §1

The next test deals with SPIB (Homo sapiens, UniProt Q01892 1-262). The note with it: protein: recombinant; tags: N-terminal GST; dsDNA, one strand shown. Put shortly:
as §1

For the next test, the target named is T6, ELK3 (Homo sapiens, UniProt P41970 1-407).
T6 sequence: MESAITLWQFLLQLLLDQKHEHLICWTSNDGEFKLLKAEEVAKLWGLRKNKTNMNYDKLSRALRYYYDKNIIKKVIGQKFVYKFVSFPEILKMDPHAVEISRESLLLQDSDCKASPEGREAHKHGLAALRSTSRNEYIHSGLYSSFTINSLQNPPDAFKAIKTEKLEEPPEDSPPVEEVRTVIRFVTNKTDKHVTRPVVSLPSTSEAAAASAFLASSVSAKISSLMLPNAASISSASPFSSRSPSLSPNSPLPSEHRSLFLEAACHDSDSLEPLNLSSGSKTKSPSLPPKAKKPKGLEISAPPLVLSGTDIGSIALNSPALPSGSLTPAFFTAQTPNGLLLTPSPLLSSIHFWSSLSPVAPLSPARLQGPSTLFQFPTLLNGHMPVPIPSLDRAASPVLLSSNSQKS
Particulars: protein: recombinant; tags: N-terminal GST; dsDNA, one strand shown. Put shortly:
as §1

Another test deals with T7, FEV (Homo sapiens, UniProt Q99581 1-238).
T7 sequence: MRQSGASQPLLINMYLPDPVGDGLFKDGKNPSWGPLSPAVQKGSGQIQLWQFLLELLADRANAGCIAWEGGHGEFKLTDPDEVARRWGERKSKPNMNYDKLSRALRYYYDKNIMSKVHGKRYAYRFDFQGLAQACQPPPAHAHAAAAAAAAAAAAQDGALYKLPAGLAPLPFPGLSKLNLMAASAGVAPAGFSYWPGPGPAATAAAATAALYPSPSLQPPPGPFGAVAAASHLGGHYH
Particulars: protein: recombinant; tags: N-terminal GST; dsDNA, one strand shown. Put shortly:
as §1

In another test the target is ETV5 (Homo sapiens, UniProt P41161 1-510). Particulars: protein: recombinant; tags: N-terminal GST; dsDNA, one strand shown. Put shortly:
as §1

The target of another test is HSF1 (Homo sapiens, UniProt Q00613 1-529). The note with it: protein: recombinant; tags: N-terminal GST; chain copies: 3; dsDNA, one strand shown. The essentials: as §1
The next test has as its target T8, SPIC (Homo sapiens, UniProt Q8N5J4 1-248).
T8 sequence: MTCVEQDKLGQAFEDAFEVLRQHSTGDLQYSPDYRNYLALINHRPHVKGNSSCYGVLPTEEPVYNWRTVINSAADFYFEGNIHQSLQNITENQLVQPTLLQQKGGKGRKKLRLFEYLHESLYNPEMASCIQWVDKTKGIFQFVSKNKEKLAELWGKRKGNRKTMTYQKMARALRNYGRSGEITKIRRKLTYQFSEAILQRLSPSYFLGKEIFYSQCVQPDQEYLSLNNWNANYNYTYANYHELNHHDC
The note with it: protein: recombinant; tags: N-terminal GST; dsDNA, one strand shown. Put shortly:
as §1

For the next test, the target named is ELF4 (Homo sapiens, UniProt Q99607 1-663). The note with it: protein: recombinant; tags: N-terminal GST; dsDNA, one strand shown. Put shortly: as §1
The target in another test is T9, ELK4 (Homo sapiens, UniProt P28324-2 1-405).
T9 sequence: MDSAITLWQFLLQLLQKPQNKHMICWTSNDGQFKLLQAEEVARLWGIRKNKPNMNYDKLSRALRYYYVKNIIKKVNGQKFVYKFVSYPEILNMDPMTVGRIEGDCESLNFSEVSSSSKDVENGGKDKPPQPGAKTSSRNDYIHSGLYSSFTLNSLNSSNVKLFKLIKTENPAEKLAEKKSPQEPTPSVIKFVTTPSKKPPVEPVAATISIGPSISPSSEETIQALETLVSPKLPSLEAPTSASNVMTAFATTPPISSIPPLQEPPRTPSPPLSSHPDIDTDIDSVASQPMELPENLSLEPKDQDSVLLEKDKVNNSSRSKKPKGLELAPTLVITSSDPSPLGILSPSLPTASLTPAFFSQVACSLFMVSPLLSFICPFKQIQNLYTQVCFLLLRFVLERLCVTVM
Particulars: protein: recombinant; tags: N-terminal GST; dsDNA, one strand shown. Put shortly:
as §1

A further test has as its target T10, ETV2 (Homo sapiens, UniProt O00321 1-342).
T10 sequence: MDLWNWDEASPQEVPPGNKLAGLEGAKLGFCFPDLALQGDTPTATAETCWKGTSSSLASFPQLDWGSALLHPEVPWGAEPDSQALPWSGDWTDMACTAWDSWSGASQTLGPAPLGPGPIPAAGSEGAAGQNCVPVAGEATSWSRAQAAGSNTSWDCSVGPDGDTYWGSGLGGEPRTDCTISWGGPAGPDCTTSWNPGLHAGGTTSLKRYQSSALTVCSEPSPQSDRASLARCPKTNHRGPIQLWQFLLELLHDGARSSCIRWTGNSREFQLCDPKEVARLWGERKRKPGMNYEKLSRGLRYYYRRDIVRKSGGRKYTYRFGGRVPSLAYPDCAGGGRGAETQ
The note with it: protein: recombinant; tags: N-terminal GST; dsDNA, one strand shown. Put shortly: as §1

A further test deals with CRX (Homo sapiens, UniProt O43186 1-299). Particulars: protein: recombinant; tags: N-terminal GST; dsDNA, one strand shown. The essentials:
as §1

The next test deals with ETV1 (Homo sapiens, UniProt P50549 1-477). The note with it: protein: recombinant; tags: N-terminal GST; dsDNA, one strand shown. The essentials: as §1
ETV1, sequence (P50549 whole entry): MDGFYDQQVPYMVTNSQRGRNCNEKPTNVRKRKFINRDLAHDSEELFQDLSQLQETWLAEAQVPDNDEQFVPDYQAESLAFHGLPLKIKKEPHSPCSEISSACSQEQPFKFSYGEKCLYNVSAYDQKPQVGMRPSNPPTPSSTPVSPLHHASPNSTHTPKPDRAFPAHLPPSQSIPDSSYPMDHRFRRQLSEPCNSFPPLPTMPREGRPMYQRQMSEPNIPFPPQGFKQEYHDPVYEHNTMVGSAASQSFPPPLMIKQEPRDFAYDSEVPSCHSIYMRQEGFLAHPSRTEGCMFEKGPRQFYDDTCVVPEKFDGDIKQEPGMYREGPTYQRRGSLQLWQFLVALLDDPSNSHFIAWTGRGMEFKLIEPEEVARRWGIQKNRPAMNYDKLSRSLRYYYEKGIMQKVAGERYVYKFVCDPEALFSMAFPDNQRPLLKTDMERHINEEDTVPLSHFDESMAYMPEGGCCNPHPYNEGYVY

ELF4, sequence (Q99607 whole entry): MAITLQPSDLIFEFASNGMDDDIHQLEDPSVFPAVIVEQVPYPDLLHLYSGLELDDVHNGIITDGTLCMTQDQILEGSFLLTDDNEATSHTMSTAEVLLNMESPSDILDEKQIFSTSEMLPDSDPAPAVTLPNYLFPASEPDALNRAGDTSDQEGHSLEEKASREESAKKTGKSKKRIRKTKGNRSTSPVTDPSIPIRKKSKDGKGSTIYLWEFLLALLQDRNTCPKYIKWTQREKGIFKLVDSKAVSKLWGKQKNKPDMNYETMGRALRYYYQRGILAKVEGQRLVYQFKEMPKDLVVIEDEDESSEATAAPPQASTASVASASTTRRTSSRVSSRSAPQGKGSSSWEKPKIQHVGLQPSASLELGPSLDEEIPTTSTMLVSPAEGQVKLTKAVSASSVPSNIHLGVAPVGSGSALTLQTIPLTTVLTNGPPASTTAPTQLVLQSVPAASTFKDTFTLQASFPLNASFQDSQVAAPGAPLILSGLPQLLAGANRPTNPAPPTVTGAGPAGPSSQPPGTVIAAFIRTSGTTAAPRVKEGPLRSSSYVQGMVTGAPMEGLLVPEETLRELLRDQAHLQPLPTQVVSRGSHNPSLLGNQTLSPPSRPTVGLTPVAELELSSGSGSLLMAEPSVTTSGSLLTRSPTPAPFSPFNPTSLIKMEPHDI
HSF1, sequence (Q00613 whole entry): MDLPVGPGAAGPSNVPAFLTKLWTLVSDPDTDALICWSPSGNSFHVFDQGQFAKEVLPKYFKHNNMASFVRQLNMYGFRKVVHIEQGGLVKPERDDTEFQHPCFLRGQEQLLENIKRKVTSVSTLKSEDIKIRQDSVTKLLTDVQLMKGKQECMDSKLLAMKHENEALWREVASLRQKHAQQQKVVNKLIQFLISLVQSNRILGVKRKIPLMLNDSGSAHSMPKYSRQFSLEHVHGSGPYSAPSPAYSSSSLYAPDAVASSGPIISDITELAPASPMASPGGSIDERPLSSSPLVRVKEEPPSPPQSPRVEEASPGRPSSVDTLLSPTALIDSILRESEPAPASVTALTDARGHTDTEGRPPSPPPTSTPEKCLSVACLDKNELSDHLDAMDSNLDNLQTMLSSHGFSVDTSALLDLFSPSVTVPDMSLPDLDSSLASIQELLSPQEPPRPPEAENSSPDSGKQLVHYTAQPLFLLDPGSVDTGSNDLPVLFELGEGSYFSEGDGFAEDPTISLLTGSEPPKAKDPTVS
SPIB, sequence (Q01892 whole entry): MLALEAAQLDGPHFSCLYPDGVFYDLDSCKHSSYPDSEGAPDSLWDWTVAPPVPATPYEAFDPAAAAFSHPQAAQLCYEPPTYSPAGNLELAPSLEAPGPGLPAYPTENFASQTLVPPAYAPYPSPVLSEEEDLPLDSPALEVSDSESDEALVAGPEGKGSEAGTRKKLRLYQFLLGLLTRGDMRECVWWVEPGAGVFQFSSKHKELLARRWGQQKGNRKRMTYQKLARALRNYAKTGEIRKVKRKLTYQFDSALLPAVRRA
ETV5, sequence (P41161 whole entry): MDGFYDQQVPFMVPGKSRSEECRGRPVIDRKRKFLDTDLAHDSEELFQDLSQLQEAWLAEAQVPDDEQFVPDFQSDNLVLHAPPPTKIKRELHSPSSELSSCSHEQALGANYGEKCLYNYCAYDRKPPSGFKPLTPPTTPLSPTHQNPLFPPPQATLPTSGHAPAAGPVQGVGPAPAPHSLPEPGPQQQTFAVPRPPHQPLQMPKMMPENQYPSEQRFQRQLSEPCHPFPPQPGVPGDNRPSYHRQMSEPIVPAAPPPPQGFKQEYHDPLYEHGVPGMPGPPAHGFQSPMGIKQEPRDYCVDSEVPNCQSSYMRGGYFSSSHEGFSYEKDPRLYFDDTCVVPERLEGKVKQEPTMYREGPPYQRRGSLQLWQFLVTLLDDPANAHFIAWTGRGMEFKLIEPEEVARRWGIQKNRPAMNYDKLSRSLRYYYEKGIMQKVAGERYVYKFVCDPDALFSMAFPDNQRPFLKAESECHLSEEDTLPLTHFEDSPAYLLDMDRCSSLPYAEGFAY
CRX, sequence (O43186 whole entry): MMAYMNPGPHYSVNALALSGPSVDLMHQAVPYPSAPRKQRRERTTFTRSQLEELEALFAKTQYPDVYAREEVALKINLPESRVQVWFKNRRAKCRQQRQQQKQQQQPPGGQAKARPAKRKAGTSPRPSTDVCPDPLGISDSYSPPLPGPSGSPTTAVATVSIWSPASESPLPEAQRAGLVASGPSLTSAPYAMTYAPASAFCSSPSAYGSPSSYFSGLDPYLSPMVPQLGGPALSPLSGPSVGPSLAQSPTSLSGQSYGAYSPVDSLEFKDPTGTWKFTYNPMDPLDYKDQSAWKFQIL
ELF1, sequence (P32519 whole entry): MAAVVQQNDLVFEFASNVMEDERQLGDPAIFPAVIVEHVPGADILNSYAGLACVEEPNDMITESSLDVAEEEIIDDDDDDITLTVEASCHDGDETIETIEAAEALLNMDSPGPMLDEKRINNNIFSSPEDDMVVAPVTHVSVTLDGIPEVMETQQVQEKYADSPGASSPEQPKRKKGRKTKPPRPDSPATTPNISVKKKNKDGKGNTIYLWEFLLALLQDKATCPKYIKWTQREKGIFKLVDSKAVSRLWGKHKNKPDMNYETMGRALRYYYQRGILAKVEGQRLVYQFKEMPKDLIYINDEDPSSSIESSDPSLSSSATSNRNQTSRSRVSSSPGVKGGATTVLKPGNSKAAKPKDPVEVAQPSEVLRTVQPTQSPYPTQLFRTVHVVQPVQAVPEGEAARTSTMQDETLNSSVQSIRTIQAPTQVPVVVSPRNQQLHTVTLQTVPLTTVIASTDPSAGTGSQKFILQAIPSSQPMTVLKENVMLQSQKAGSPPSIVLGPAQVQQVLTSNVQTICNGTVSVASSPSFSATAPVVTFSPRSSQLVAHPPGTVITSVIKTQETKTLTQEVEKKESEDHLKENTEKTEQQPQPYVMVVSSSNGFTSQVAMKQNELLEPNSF

ACTCCA: the binding signal in the test with FLI1 is 1.15 fold enrichment (6-mer frequency, TF over GST control); with ELK1 it was 1.24 fold enrichment (6-mer frequency, TF over GST control); with GABPA, 1.29 fold enrichment (6-mer frequency, TF over GST control); with ERG, 1.26 fold enrichment (6-mer frequency, TF over GST control); with ELF1 it was 1.21 fold enrichment (6-mer frequency, TF over GST control); with EHF it was 1.17 fold enrichment (6-mer frequency, TF over GST control). Also, the binding signal in the test with SPI1 is 1.23 fold enrichment (6-mer frequency, TF over GST control); in the test with SPIB, 1.16 fold enrichment (6-mer frequency, TF over GST control); with ELK3, 1.17 fold enrichment (6-mer frequency, TF over GST control); with FEV it was 1.21 fold enrichment (6-mer frequency, TF over GST control); in the test with ETV5 it was 1.24 fold enrichment (6-mer frequency, TF over GST control); with HSF1, 1.14 fold enrichment (6-mer frequency, TF over GST control). Moreover, the binding signal with SPIC is 1.18 fold enrichment (6-mer frequency, TF over GST control); with ELF4, 1.23 fold enrichment (6-mer frequency, TF over GST control); with ELK4, 1.05 fold enrichment (6-mer frequency, TF over GST control); with ETV2 it was 1.15 fold enrichment (6-mer frequency, TF over GST control); with CRX, 1.06 fold enrichment (6-mer frequency, TF over GST control); in the test with ETV1 it was 1.22 fold enrichment (6-mer frequency, TF over GST control).

Source of the values: publication PMC7862700, “An all-to-all approach to the identification of sequence-specific readers for epigenetic DNA modifications on cytosine”.
